Each structure is given as a SMILES string. Records with an inconclusive call do not appear. A call without a number means that no potency is given here. The source made the active and inactive calls. Calls come from the whole dose curve; as a rule, active = well fitted cell-killing curve with a large enough effect in the repeat runs; inconclusive = weak or mixed curves, or effect the other way; inactive = flat fitted curve, though single readings scatter.
Potency is the fitted concentration of half-maximal effect.

A short description of this assay: Human pregnane X receptor (PXR) small molecule agonists, qHTS cell viability counter screen (AID 1346977). Note: nearly all actives have a fitted effect of over 50% in size. The following applies: PXR-Luc HepG2 viability, CellTiter-Fluor, 24 h; series mostly up to 92.4 µM. The text has this:
U.S. Tox21 Program National Center for Advancing Translational Sciences [NCATS] NIH Chemical Genomics Center [NCGC] U.S. Environmental Protection Agency [EPA] National Institutes of Environmental Health Sciences [NIEHS] National Toxicology Program [NTP] U.S. Food and Drug Administration [FDA] Tox21 Assay Overview: The human pregnane X receptor (hPXR) regulates the expression of several drug metabolizing enzymes and induction of these proteins is a major mechanism for developing drug resistance in cancer. One such key enzyme catalyzing the drug metabolism is cytochrome P450 3A4 (CYP3A4). Changes in CYP3A4 expression affect drug metabolism, thereby reducing the therapeutic efficacy and altering toxicological response to a drug and which finally causes adverse drug interaction. To screen Tox21 libraries for compounds that activate hPXR-mediated CYP3A4 gene expression, PXR-Luc HepG2 cells were used. Also cytotoxicity of the compounds was tested in parallel by measuring the cell viability using CellTiter-Fluor assay system in the same wells.
Tox21 Assay Protocol Summary: PXR-Luc HepG2 cells were dispensed at 2,000 per well in 5uL of assay medium containing 5% charcoal-stripped FBS into white solid bottom 1536-well plates (Corning Life Sciences, Corning, NY) using a Multidrop Combi (Thermo Scientific, Waltham, MA) dispenser. The assay plates were incubated at 37 C and 5% CO2 for 5hr, and then 23nL of compounds dissolved in DMSO and positive control were transferred using a Pintool station (Wako, San Diego, CA). The assay plates were incubated at 37C and 5% CO2 for 24hr. For cytotoxicity read, after 23hr incubation at 37C, 1uL CellTiter-Fluor reagent (Promega Corporation, Madison, WI) was added to each well of the assay plates using Flying Reagent Dispenser (FRD, Aurora Discovery, San Diego, CA). After 1hr incubation at 37C and 5% CO2, the fluorescence signal was quantified using a ViewLux plate reader (PerkinElmer, Shelton, CT).
Background: Quantitative high-throughput screening tests each substance at several concentrations.
For `COC(=O)C(C)O` (stereo not given), the Potency entry is “inactive”.
In the case of `Cc1c(-c2ccccc2)oc2c(C(=O)OCCN3CCCCC3)cccc2c1=O`, the Potency result was “inactive”.
The same measure, in the same setting: as for `O=c1[nH]c(=O)n([C@H]2C[C@H](O)[C@@H](CO)O2)cc1C(F)(F)F`, the entry is “inactive”; as for `COc1ccccc1OCC(O)COC(N)=O` (stereo not given), “inactive”; as for `CC[C@H]1CC[C@H](NCc2cc3c(cc2OC)[C@H]2C[C@H]2C(=O)N3C)[C@H](c2ccccc2)N1`, 30.6 µM (active).
For `CCOC(=O)c1cc(=O)c2c(OCC(COc3cccc4oc(C(=O)OCC)cc(=O)c34)OC(=O)[C@@H](N)CCCCN)cccc2o1`, the Potency entry is “inactive”.
For `CCCOc1ccc2c(c1)CC[C@@H]1[C@@H]2CC[C@]2(C)C(OC)CC[C@@H]12` (stereo not given in full), the Potency entry is “inactive”.
The same measure, in the same setting: the same measure for `COc1ccc(S(=O)(=O)Nc2nnc(CC(C)C)s2)cc1`: “inactive”; for `CCCCNc1cc(C(=O)O)cc(S(N)(=O)=O)c1Oc1ccccc1`: “inactive”; for `CN(C)CCOc1ccccc1Cc1ccccc1`: “inactive”.
The same measure, in the same setting: as for `CCCCCCCOC(=O)CCC`, the entry is “inactive”.
The same measure, in the same setting: as for `CCc1nnc(NS(=O)(=O)c2ccc(N)cc2)s1`, the entry is “inactive”; as for `CCC1(C)NC(=O)NC1=O` (stereo not given), “inactive”; as for `CCCCCCC`, “inactive”.
Consider `COC(=O)c1ccc2cc(C(=O)OC)ccc2c1`, for which the activity change, negative = cytotoxicity was 6.1% [at 19 µM] (inactive).
Turning to `CC(CNC1CCCCC1)OC(=O)c1ccccc1` (stereo not given), the Potency entry was “inactive”.
For `CCCCC1CCC(=O)O1` (stereo not given), the Potency result was “inactive”.
On the same count and under the same terms, as for `Cc1ccccc1C(=O)Nc1ccc(C(=O)N2CCCC(O)c3cc(Cl)ccc32)c(C)c1` (stereo not given), the entry is “inactive”.
`NC(=O)Cc1cccc(C(=O)c2ccccc2)c1N`: the Potency result is “inactive”.
On to `FC(F)(F)C(F)(F)C(F)(F)C(F)(F)C(F)(F)C(F)(F)C(F)(F)C(F)(F)Br`, for which the Potency result is “inactive”.
`OCc1ccccc1O`: the Potency result is “inactive”.
Same read-out and setting: as for `CCCN(CCC)C(=O)C(CCC(=O)O)NC(=O)c1ccccc1` (stereo not given), the entry is “inactive”.
Same read-out and setting: as for `NCCC(O)(P(=O)(O)O)P(=O)(O)O`, the entry is “inactive”; as for `OCCN(CCO)c1ccccc1`, “inactive”.
Regarding `CCN(O)CC`, the Potency was 30 µM (active).
Regarding `NCCCN1CCN(CCCN)CC1`, the Potency result is “inactive”.
Same read-out and setting: as for `CC(=O)O[C@H]1CC[C@@]2(C)C(=CC[C@@H]3[C@@H]2CC[C@]2(C)C(C(C)=O)=CC[C@@H]32)C1`, the entry is “inactive”; as for `COc1ccc(Nc2ccc(OC)cc2)cc1`, “inactive”; as for `O=C(O[C@@H](C(=O)O)[C@@H](OC(=O)c1ccccc1)C(=O)O)c1ccccc1`, “inactive”.
`CC(C)O`: the Potency entry was “inactive”.
Turning to `CC1(C)O[C@@H]2C[C@H]3[C@@H]4CCC5=CC(=O)CC[C@]5(C)[C@@]4(F)[C@@H](O)C[C@]3(C)[C@]2(C(=O)CCl)O1`, the Potency result was “inactive”.
The same measure, in the same setting: the same measure for `C[C@]12C(=O)OC(=O)[C@H]1[C@H]1C=C[C@@H]2C1`: “inactive”.
On to `CC(=O)Oc1cc(C(C)C)c(OCCN(C)C)cc1C`, for which the Potency result is “inactive”.
The same measure, in the same setting: the same measure for `Cc1cccc(C)c1NC(=O)CN1CCCCCC1`: “inactive”; for `CCCNC(C)C(=O)Nc1c(C)csc1C(=O)OC` (stereo not given): “inactive”; for `CO[C@@]1(NC(=O)CSCC#N)C(=O)N2C(C(=O)O)=C(CSc3nnnn3C)CS[C@@H]21`: “inactive”.
For `CCOC(=O)c1ccccc1O`, the Potency result was “inactive”.
Still for that read-out and setting: as for `CC(C)NC[C@@H](O)COc1cccc2ccccc12`, the entry is “inactive”; as for `Cc1nnc(SCC2=C(C(=O)O)N3C(=O)[C@@H](NC(=O)Cn4cnnn4)[C@H]3SC2)s1`, “inactive”; as for `CC(C)CCCCCCc1ccc(OCCOCCO)cc1`, “inactive”.

These data come from PubChem BioAssay (Tox21).
